Experimental data published in PubChem BioAssay (NCI).
Compounds without any hit were thinned out: in the full panel of roughly 83,000, 20% have a hit.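 Single-concentration screen, 48 h exposure, 96-well plates. Endpoint: percent growth. Below 10 = active.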 A number with no mark means an inactive call. Activity calls are given as the source filed them.

System: HS 578T breast
Experiment: NCI-60 one-dose screen, 48 h (100 = growth as untreated, 0 = no growth, -100 = all killed)
Settings: 10 µM unless noted
Procedure: Growth inhibition of the HS 578T human tumor cell line is measured as a screen for anti-cancer activity. Cells are grown in 96 well plates and exposed to the test compound for 48 hours. Compounds are tested at a single concentration, which is 10^-5 M for most compounds. The reported endpoint is percent growth (GI% or GIPRCNT), where numbers from 0 - 100% represent growth inhibition, and numbers from -100% - 0 represent cell death. For example, a value of 40 represents 60% growth inhibition. A value of 0 means no net growth occurred over the course of the experiment. A value of -40 indicates 40% of cells at the beginning of the experiment died by the end of the experiment. A value of -100 means all cells are dead at the end of the experiment.
NCI-60 Human Tumor Cell Lines Screen was performed using the standard one-dose NCI protocol, which is described in more detail at https://dtp.cancer.gov/discovery_development/nci-60/default.htm.
Compounds with GIPRCNT values below 10 were considered active. Activity score was based on GIPRCNT using the following formula: […]
Score is 0 for GIPRCNT values of 100 or above, 50 for GIPRCNT values of 0, and 100 for GIPRCNT values of -100.

| Compound | growth |
| --- | --- |
| Cc1ccc2oc(=O)c3c(c2c1)OC(N)=C(C#N)C3c1ccco1 (stereo not given) | 93.5% |
| CC1COC(=O)C1 (stereo not given) | 99.2% |
| CN1C(=O)NC(=O)C(N=Nc2ccc(Cl)cc2)C1=O (stereo not given) | 114% |
| C[C@@H]1CC[C@@H]2[C@@H]1[C@H](OC(=O)/C=C/C1CCCCC1)[C@]1(C3CCCCC3)C[C@@H](OC(=O)CO)[C@@]2(C)O1 | -28.1% (active) |
| COc1cc(/C=C\c2cc(OC)c(OC)c(OC)c2)cc(N/C=C\C(=O)c2ccc(OC(F)(F)F)cc2)c1OC | 29.4% |
| CCCC(C)(C)c1ccc2c(c1)OC(C)(C)[C@@H]1CC=C(C)C[C@@H]21 | 100% |
| CCOc1ccc(C(O)CN(C)Cc2ccccc2)cc1Cl (stereo not given) | 101% |
| [Br][Pb]([c]1ccccc1)([c]1ccccc1)[c]1ccccc1 | -35.6% (active) |
| CC(C)Nc1ccc(Nc2ccccc2)cc1 | 17.9% |
| CCOc1cc(C=C(C#N)C#N)cc(Br)c1O | 107% |
| CCOC(=O)Nc1cc(Cl)c([N+](=O)[O-])c(NC(=O)OCC)n1 | 106% |
| CCCCOC(=O)c1ccccc1C(=O)O.CCCCOC(=O)c1ccccc1C(=O)O.[Cu+2] | 97.3% |
| CC(C)[C@]12O[C@H]1[C@@H]1O[C@]13[C@]1(O[C@H]1C[C@H]1C4=C(CC[C@@]13C)C(=O)OC4)[C@@H]2OC(=O)OC(C)(C)C | -6.44% (active) |
| O=S(=O)(Cl)c1ccccc1 (tested in a mixture with another compound) | 102% |
| Nc1cccc2c1Oc1ccccc1O2 | 112% |
| NC(Cc1ccc(O)cc1)C(=O)N/N=C/c1ccc(N(CCCl)CCCl)cc1 (stereo not given) | 91.9% |
| CCOc1cc(/C=N\Nc2nnc(C)n2N)c(C)cc1N(CCCl)CCCl | 14.6% |
| NC(Cc1ccc2c(c1)OCO2)c1ccc2c(c1)OCO2 (stereo not given) | 103% |
| CNC(C)Cc1ccccc1 (stereo not given) (tested in a mixture with another compound) | 106% |
| CC1(C)CC2(CC(C)(C)c3cc(O)c(O)cc32)c2cc(O)c(O)cc21 | 89.2% |

| Compound | growth |
| --- | --- |
| c1cnc2c(c1)ccc1ncccc12 | 159% |
| Oc1ccc(O)c2c1C1(Cl)C(Cl)=C(Cl)C2(Cl)C1(Cl)Cl | 55.6% |
| CC(=O)O[C@H]1CCC2C3CCC4=C/C(=N/O)CCC4(C)C3CCC21C (stereo not given in full) | 55.2% |
| O=C(CC1(O)C(=O)Nc2ccc(F)cc21)c1ccc(C(=O)NCC2CCC3(CC2)OOC2(CCCCC2)OO3)cc1 (stereo not given) | 73.8% |
| CCC(C)(C)O | 105% |
| COc1c(O)c2c3c(c1OC)-c1ccccc1CC3N(C)CC2 (stereo not given) | 110% |
| CCOc1c(Cl)cc(CNC(C)C(O)c2ccccc2)cc1OC (stereo not given) | 67.5% |
| CC(C)(O)/C=C/C(=O)[C@](C)(O)[C@H]1[C@H](O)C[C@@]2(C)[C@@H]3CC=C4[C@@H](C=C(O)C(=O)C4(C)C)[C@]3(C)C(=O)C[C@]12C | -17.4% (active) |
| CC(=O)N1N=C(c2ccccc2)CC1c1sc(N(CCCl)CCCl)nc1Cl (stereo not given) | 88% |
| Oc1ccc2c3c1O[C@H]1c4[nH]c5ccccc5c4C[C@@]4(O)C(C2)N(CC2CC2)CC[C@]314 | 92.1% |
| CC(C)(NC(=O)c1nn(CCCCCF)c2ccccc12)c1ccccc1 | 96.6% |
| S=P(NC1CCCCC1)(N1CC1)N1CC1 | 114% |
| O=C(CI)Nc1ccc(Br)cc1 | 132% |
| C[As](=O)(O)c1ccc(C(=O)O)cc1 | 113% |
| Fc1ccc(C2=NN(c3ccccc3)C(c3sc(N(CCCl)CCCl)nc3Cl)C2)cc1 (stereo not given) | 74.5% |
| O=C(CCc1ccco1)NC1CCN(CC2(c3ccc(Cl)cc3)CCC2)CC1 | 28.7% |
| CNC(=O)O/N=C(/C)c1ccc(Cl)cc1 | 137% |
| O=[N+]([O-])c1ccc(/C=C/C=C/c2ccc(S(=O)(=O)F)cc2)c(Cl)c1 | 111% |
| CCC1CN1P(=O)(OCCOC)N1CC1CC (stereo not given) | 114% |
| CCOP(=O)(OCC)Oc1ccc(Sc2ccc(OP(=O)(OCC)OCC)cc2)cc1 | 109% |
